This note sets out measurements from PubChem BioAssay (Tox21).

The structures appear in SMILES notation. Activity calls are given as the source filed them. Calls come from the whole dose curve; as a rule, active = well fitted curve in the direction sought with a large enough effect in the repeat runs; inconclusive = weak or mixed curves; inactive = flat fitted curve, though single readings scatter.
% is set by controls: 0 for no effect and ±100 for the full control effect.

The nature of this test: qHTS assay to test for compound auto fluorescence at 535 nm (green) in HEK293 cells (AID 720680). Particulars: green autofluorescence 485/535 nm; series mostly up to 91.3 µM; fluorescence, % of fluorescein: at the top concentration. The source says:
U.S. Tox21 Program National Center for Advancing Translational Sciences [NCATS] NIH Chemical Genomics Center [NCGC] U.S. Environmental Protection Agency [EPA] National Institutes of Environmental Health Sciences [NIEHS] National Toxicology Program [NTP] U.S. Food and Drug Administration [FDA] Tox21 Assay Overview: Compound auto fluorescence often interferes with screening of the compound library against various biological targets and signaling pathways. Some of these compounds may have fluorophoric properties. Such properties may interfere with the assay outputs resulting in false positives and/or negatives. To decrease such complications and ensure the compound activities are relevant in terms of biological response, the Tox21 10K compound library was screened for auto fluorescence. From the fluorophores used as reporter signals in our screening assays, the auto fluorescence equivalencies of compounds against three fluorophores have been evaluated: Triamterene, Fluorescein and Rose Bengal sodium for blue, green and red fluorescence, respectively. The fluorescence intensities were measured using Excitation/Emission wavelengths at 405/460nm, 485/535nm and 540/590nm for blue, green and red labels, respectively. This assay includes the green fluorescence data.
Tox21 Assay Protocol Summary: 2,000 HEK293 cells in 5 uL of culture medium containing 10% dialyzed FBS per well were dispensed into black wall/clear bottom 1536-well plates using a Multidrop Combi Dispenser (Thermo Scientific). The assay plates were incubated for 4-5 hr at 37C to allow cell attachment to the well bottom, followed by the transfer of 23 nL compound or DMSO vehicle by a pintool work station (Kalypsys, San Diego, CA). After the assay plates were incubated overnight at 37C and 5% CO2, fluorescence intensities in the assay plates were measured by an Envision (PerkinElmer, Shelton, CT) plate reader using three labels for measuring blue, green and red fluorescence at […] 460, 535 and 590nm respectively.
A general note: qHTS replaces the single test concentration by a dilution series.
With `CC(C)C(=O)O`, the “fluorescence, % of fluorescein” value is -0.118% (inactive).

As to `CC1C2CC(CC2C2CCCC(O)C2)C1(C)C` (stereo not given), the “fluorescence, % of fluorescein” value was 0.0086% (inactive).

`CCCCCCCCCCCCCCCCBr`: the fluorescence, % of fluorescein was -0.0178% [at 18.6 µM] (inactive).

Take `O=C(NCCCN1CCOCC1)c1ccc(Cl)cc1`: the “fluorescence, % of fluorescein” value was -0.0125% [at 46 µM] (inactive).

With `NC(=O)N(O)[C@@H]1COc2cc(OCc3ccccc3)ccc21`, the “fluorescence, % of fluorescein” value is 0.0636% (inactive).

In the case of `Cc1cc(O)c(C(C)C)cc1Cl`, the outcome was inactive.

With `COCCOC(=O)C1=C(C)NC(C)=C(C(=O)OC/C=C/c2ccccc2)C1c1cccc([N+](=O)[O-])c1` (stereo not given), the “fluorescence, % of fluorescein” value was -0.0392% [at 46 µM] (inactive).

With `Cc1nc2ccccc2s1`, the “fluorescence, % of fluorescein” value was -0.0643% (inactive).

In the case of `C=CC(C)(C)CC(=O)OC`, the “fluorescence, % of fluorescein” value is 0.0121% (inactive).

Turning to `CCCCC/C(=C\c1ccccc1)CO`, the “fluorescence, % of fluorescein” value was 0.0235% [at 95.7 µM] (inactive).

As to `CO[C@@]12[C@H](COC(N)=O)C3=C(C(=O)C(C)=C(N)C3=O)N1C[C@@H]1N[C@@H]12`, the “fluorescence, % of fluorescein” value was -0.257% [at 46 µM] (inactive).

Regarding `O=C(N/N=C/c1ccc([N+](=O)[O-])o1)c1ccc(O)cc1`, the fluorescence, % of fluorescein was 0.0272% [at 18.6 µM] (inactive).

As for `O=C(O)Cc1ccc(-c2ccccc2)cc1`, the fluorescence, % of fluorescein was -0.0578% [at 18.6 µM] (inactive).

Regarding `Cc1nccn1-c1ccc(Sc2cccc(C3(C(N)=O)CCOCC3)c2)cc1`, the “fluorescence, % of fluorescein” value is 0.146% (inactive).

`Cc1cc2nc3ccc(=[N+](C)C)cc-3sc2cc1N`: the “fluorescence, % of fluorescein” value is 0.106% [at 46 µM] (inactive).

For `CC(COc1ccc(C(C)(C)C)cc1)OS(=O)OCCCl` (stereo not given), the “fluorescence, % of fluorescein” value is -0.0111% (inactive).

For the molecule `CC(CCc1ccc2c(c1)OCO2)NN` (stereo not given), the “fluorescence, % of fluorescein” value is -0.0137% [at 46 µM] (inactive).

`CC(C)OCC1CO1` (stereo not given): the “fluorescence, % of fluorescein” value is -0.0335% (inactive).

For the molecule `CCCCC1C(=O)N(c2ccccc2)N(c2ccc(O)cc2)C1=O` (stereo not given), the fluorescence, % of fluorescein was -0.124% [at 18.6 µM] (inactive).

For the molecule `CN1CCCN=C1/C=C/c1cccs1`, the “fluorescence, % of fluorescein” value is -0.0058% [at 46 µM] (inactive).

As to `C1COCO1`, the “fluorescence, % of fluorescein” value was -0.0012% (inactive).

Consider `CC(C)(C)C(=O)O`, for which the “fluorescence, % of fluorescein” value was 0.0296% (inactive).

As to `Cc1ccccc1N1C(=O)c2cc(S(N)(=O)=O)c(Cl)cc2NC1C` (stereo not given), the molecule was called inactive.

In the case of `CCNC(=O)N1CCN(CCCC(c2ccc(F)cc2)c2ccc(F)cc2)CC1`, the “fluorescence, % of fluorescein” value is -0.281% [at 46 µM] (inactive).

Take `CC1=C(C=O)C(C)(C)CCC1`: the “fluorescence, % of fluorescein” value is -0.0091% (inactive).

As for `CCCCCCCC/C=C\CCCCCCCC(=O)OC`, the “fluorescence, % of fluorescein” value is 0.0419% (inactive).

As to `CCN(CC)CCNC(=O)c1ccc(NC(C)=O)cc1`, the “fluorescence, % of fluorescein” value is 0.0628% [at 46 µM] (inactive).

Take `Oc1cc(O)c(Cl)cc1Cl`: the “fluorescence, % of fluorescein” value is 0.177% [at 95.7 µM] (inactive).

Consider `N#C/C(=C1/SC[C@@H](c2ccc(Cl)cc2Cl)S1)n1ccnc1`, for which the call was inactive.

`OC/C(Br)=C(\Br)CO`: the “fluorescence, % of fluorescein” value is -0.0262% (inactive).

On to `Nc1ccc(S(=O)(=O)O)cc1`, for which the “fluorescence, % of fluorescein” value was 0.142% (inactive).

Consider `COC(=O)[C@@H]1CC2=CC(=O)CC[C@]2(C)[C@@]23O[C@@H]2C[C@@]2(C)[C@@H](CC[C@@]24CCC(=O)O4)[C@H]13`, for which the “fluorescence, % of fluorescein” value was 0.026% [at 46 µM] (inactive).

Take `CCCCC(CC)CNCC(CC)CCCC` (stereo not given): the “fluorescence, % of fluorescein” value is -0.0495% (inactive).

On to `CCCOC(=O)c1ccc(N)cc1`, for which the “fluorescence, % of fluorescein” value is -0.0308% [at 46 µM] (inactive).

Consider `CC(=O)Nc1ccc(N)cc1`, for which the “fluorescence, % of fluorescein” value is -0.0631% [at 95.7 µM] (inactive).

Consider `CCCCOC(=O)CCS`, for which the “fluorescence, % of fluorescein” value is -0.102% (inactive).

Regarding `C[N+](C)(C)CCOC(N)=O`, the “fluorescence, % of fluorescein” value was 0.0089% [at 46 µM] (inactive).

Regarding `C[N+]1(C)CCC(=C(c2ccccc2)c2ccccc2)CC1`, the fluorescence, % of fluorescein is -0.0107% [at 18.6 µM] (inactive).

`C=CC(C)=CCC=C(C)C`: the “fluorescence, % of fluorescein” value is 0.0317% (inactive).

As for `CC(=O)[C@H]1CC[C@H]2[C@@H]3C=CC4=CC(=O)CC[C@@]4(C)[C@@H]3CC[C@]12C`, the fluorescence, % of fluorescein was -0.274% [at 18.6 µM] (inactive).
